Activity calls are given as the source filed them. Cut-off read from the data, not from the text of the source: active = inhibition of mean fluorescence above about 33%; inactive = the rest.

A short description of this test: quorum sensing inhibitors in bacterial reporter, SAR follow-up, flow cytometry, SAR analogs (AID 1014).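 Note: Staphylococcus aureus RN6390 with RNAIII-GFP reporter stimulated by AIP; bacteria incubated with compound for 3 hours at 37 °C.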 The note with it: at 20 µM, stronger effect = higher value; inhibition of percent positive cells: flow cytometry fluorescence, measured here: percent reporter-positive cells.

In the case of `COc1ccc(OC)c(C(=O)c2coc3ccc(O)cc23)c1`, the inhibition of mean fluorescence is -21.9% (inactive) and the inhibition of percent positive cells came to 0%.
For `Cc1cccc(OCC(=O)Nc2sc3c(c2C#N)CCCC3)c1C`, the inhibition of mean fluorescence was 28.1% (inactive) and the inhibition of percent positive cells amounted to 1.4%.
On the same counts, the results for `Cc1ccc(S(=O)(=O)c2nnn3c2nc(Nc2ccc(Oc4ccccc4)cc2)c2ccccc23)cc1` are -5% (inactive) and 0%.
On the same counts, the results for `Cc1oc2ccc(O)cc2c1C(=O)OC(C)C` are -11.3% (inactive) and 0.1%.
Taken in the same sequence, the figures for `CC1CCCN(CCC(=O)Nc2ccc3c(c2)OCO3)C1` (stereo not drawn) were -15.3% (inactive) and -1.5%.
Take `CCOC(=O)c1c(-c2ccccc2)oc2ccc(O)cc12`: the inhibition of mean fluorescence is 13.3% (inactive) and the inhibition of percent positive cells was -0.9%.
On the same counts, the results for `O=C(NCC(c1cccnc1)N1CCN(c2ccc(F)cc2)CC1)c1ccccc1F` (stereo not drawn) are -2.2% (inactive) and 0.3%.
Taken in the same sequence, the figures for `CC1CCCN(C(C(=O)Nc2ccc3c(c2)OCO3)c2ccccc2)C1` (stereo not drawn) were 81.5% (active) and 81.9%.
Taken in the same sequence, the figures for `COc1ccc(Nc2nc3c(S(=O)(=O)c4ccccc4)nnn3c3ccccc23)cc1` were -5.6% (inactive) and -0.4%.
Regarding `O=C(NCC(c1cccnc1)N1CCN(c2ccccc2F)CC1)c1cccc(Cl)c1` (stereo not drawn), the inhibition of mean fluorescence is 67.2% (active) and the inhibition of percent positive cells stood at 3.5%.
In the case of `O=C(O)c1ccccc1Nc1cccc2c1C(=O)c1ccccc1C2=O`, the inhibition of mean fluorescence was 58.7% (active) and the inhibition of percent positive cells was determined as 10%.
On the same counts, the results for `O=C(NCCN1CCN(c2ccccc2F)CC1)c1ccc2c(Cl)c3c(nc2c1)CCCC3` are 4.8% (inactive) and -0.2%.
On the same counts, the results for `COc1ccc(C(=O)c2coc3ccc(O)cc23)cc1` are 5% (inactive) and 0.8%.
On to `O=C(NCC(c1cccnc1)N1CCc2ccccc21)c1cccc(Br)c1` (stereo not drawn), for which the inhibition of mean fluorescence is 29.6% (inactive) and the inhibition of percent positive cells worked out at 0.1%.

(Values after PubChem BioAssay AID1014 (NMMLSC, 2008).)
